# Screening data (PubChem)
# In the library only some 1.4% were active in any assay of this set; here they are far more common.
# HUVEC tox IL1B = HUVEC cytotoxicity counter-screen, IL-1B stimulated; HUVEC cell count loss, Hoechst imaging; cell count reduction, % at 2 µM; 94,000 compounds, 0.41% hits; AID 845;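 active means cell count reduction more than 3 SD above the screen-wide mean, cut at about 70% in these data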;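 further: normalized per plate to untreated control cells as the no-loss baseline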
# IL1B NFkB pot = enhances IL-1B driven NFkB nuclear translocation. HUVEC IL-1B NFkB p65 nuclear translocation imaging. activation, % at 2 µM. 94,000 compounds, 0.3% hits. AID 819;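 active means activation above 40%, about the mean plus 3 SD, also judged a hit on visual image review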;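 further: percent activation is computed from the nuclear over cytoplasmic p65 intensity ratio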
# NFkB transloc inh = blocks IL-1B driven NFkB nuclear translocation in HUVEC cells. HUVEC IL-1B NFkB p65 nuclear translocation imaging. inhibition, % at 2 µM. 94,000 compounds, 0.43% hits;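 active means inhibition above about 30% together with a positive call from visual inspection of the well image, limit read from the data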;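 further: nuclear over cytoplasmic p65 intensity ratio measured by imaging; 0% = IL-1B stimulated DMSO wells and 100% = unstimulated DMSO wells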
# MRP resist rev = compounds reversing MRP-mediated drug resistance. H69AR cells + 2 uM doxorubicin, CellTiter-Glo, 72 h. differential viability (reversal), % at 10 µM. 85,000 compounds, 0.04% hits. AID 602;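 active means viability drop by adding the cancer drug above about 55%, with treated viability meeting a 40% cutoff, limit read from the data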;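 further: viability without doxorubicin minus viability with 2 µM doxorubicin for each compound; larger differential means the compound sensitizes cells more to doxorubicin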
# sdo1 growth = compounds rescuing growth of sdo1-depleted yeast, bone marrow failure model | S. cerevisiae sdo1-depleted JHY4D growth rescue, OD600 30 h; hits give high values; pdr5 snq2 efflux-pump mutant strain | z-score at 10 µM | 140,000 compounds, 0.21% hits | AID 817;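 active means z-score above 3 at both the 24 hr and the 30 hr optical density reads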;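 further: z-score against mean and SD of all compound wells on the same plate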
# MRP-1 activ = activates MRP-1; AID 799; H69AR cells + doxorubicin, viability rescue, CellTiter-Glo; 140,000 compounds, 0.61% hits; viability increase, % at 10 µM;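 active means viability gain under doxorubicin at or above a set limit, the compound median plus 3 SD, cut at about 4.7% in these data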;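 further: MRP-1 overexpressing cells given doxorubicin 25 µM after compound pretreatment; 18-22 h compound pretreatment then 72 h with doxorubicin before readout; 0% = doxorubicin-only wells and 100% = vehicle-treated cells without doxorubicin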
# * = called active by the depositor; ? = inconclusive; · = no result given.
SMILES,HUVEC tox IL1B,IL1B NFkB pot,NFkB transloc inh,MRP resist rev,sdo1 growth,MRP-1 activ
CC(=O)Nc1ccc(NC(=O)CN2CCN(c3cccc(C(F)(F)F)c3)CC2)cc1,-24,-34,34*,·,0.44,-2
Nc1c2c(nc3ccn(-c4ccccc4)c(=O)c13)CCCCC2,-16,-4,4,6,0.97,4.9*
CC(C)c1nc2sc3c(=O)n(N)cnc3c2c2c1COC(C)(C)C2,·,·,·,·,-1.1,-2
O=C(CSc1nnc2ccccn12)Nc1cccc(S(=O)(=O)N2CCOCC2)c1,·,·,·,·,0.43,0
O=C(CCC(=O)Nc1ccccc1)NNC(=O)COc1ccccc1,·,·,·,·,1.1,-1
CC1=C(C(=O)OC(C)C)C(c2cccc(F)c2)N2C(=O)C(C)SC2=N1 (stereo not given),-11,4,-2,-1,-0.95,5.3*
Cc1cc(C(F)(F)F)nc(SCC(=O)NC2=NC(=O)C(C)S2)n1 (stereo not given),-18,3,-3,23,0.48,0
Cn1c(NCc2cccs2)nc2ccccc21,-14,0,0,5,0.36,-1
COc1ccc(NC(=O)COC(=O)c2cc(SC)ccc2Cl)c(OC)c1,·,·,·,·,0.24,-3
Cc1cc(C)n2c(Br)c(CSc3nc4ccccc4s3)nc2n1,·,·,·,·,-2,-1
Cc1ccc(NC(=O)N2C(=O)C3(OCCO3)c3ccccc32)cc1,-3,-11,11,·,1.5,-1
CC(C)[C@H](NC(=O)c1ccccc1)C(=O)OCC(=O)/C=C1/N(C)c2ccccc2C1(C)C,·,·,·,·,-0.35,4.8*
CCCCOCCCNC(=O)CCCOc1ccccc1,93*,17,-17,3,1.3,-2
CC(NC(=O)c1ccco1)c1cccc2ccccc12 (stereo not given),78*,-98,98*,-8,-0.77,0
N#CC(C#N)=NNc1ccc(S(=O)(=O)N2CCCC2)cc1,·,·,·,·,0.59,5.1*
CC1=NN(c2ccccc2)C(=O)C1(C)C,-1,-50,50*,-12,1.3,-1
N/C(=N\N=C\c1ccc2c(c1)OCO2)c1nonc1N,·,·,·,·,1.2,5.6*
Cc1ccc2nc(-c3ccc(N4C(=N)SC5CS(=O)(=O)CC54)cc3)sc2c1 (stereo not given),·,·,·,·,0.77,-1
COc1cc(/C=C(/C#N)C(=O)Nc2ccc(C)cc2)ccc1Oc1nc(Cl)ncc1F,·,·,·,·,-0.27,-4
Cc1ccc(C(=O)CSc2nnnn2C(C)C)c(C)c1,3,3,-3,16,-1.4,0
Cc1cccc(N2C(=N)SCC2=O)c1C,·,·,·,·,1.1,-2
Cc1csc(SCC(=O)c2c(N)n(C)c(=O)n(C)c2=O)n1,-79,14,-14,12,0.28,-2
COc1ccccc1-c1nc(C#N)c(N2CCc3ccccc3C2)o1,-53,-21,21,12,-1.4,5.3*
COc1cccc(C(=O)Nc2cccc(C(=O)NCC(C)C)c2)c1,·,·,·,·,0.2,-4
O=C(NC(=S)NCCCN1CCOCC1)c1ccc([N+](=O)[O-])cc1,·,·,·,·,1.1,-3
SMILES,HUVEC tox IL1B,IL1B NFkB pot,NFkB transloc inh,MRP resist rev,sdo1 growth,MRP-1 activ
COC(=O)c1c(-c2ccccc2)csc1NC(=O)c1c(-c2ccccc2)noc1C,·,·,·,·,0.01,2
O=C(NCCc1ccncc1)C(F)(F)F,-40,-72,72*,2,0.71,-1
Cc1c(C(=O)O)c(-c2ccccc2)nn1-c1ccccc1,95*,-6,6,·,1.3,-2
O=C(Nc1ncn[nH]1)c1cc(S(=O)(=O)Nc2ccc(Cl)cc2)ccc1Cl,·,·,·,·,-0.03,1
CNC(=S)Nc1ccc(C)cc1,·,·,·,·,0.3,11*
O=C(OCn1ncc(Br)c(Br)c1=O)c1ccccc1Cl,44,-88,65*,-1,-2.2,-3
CCNC(=O)CN(Cc1ccccc1)S(=O)(=O)c1ccccc1,10,-35,36*,5,0.07,-1
CN1/C(=C\C(=O)COC(=O)Cn2nnc(-c3ccccc3)n2)C(C)(C)c2ccccc21,-23,14,-14,14,-0.3,-2
COC(=O)c1cn(NC(=O)c2ccc(OC)c(OC)c2)c(=O)c2ccccc12,-2,-39,39*,·,-0.23,-1
Cc1cccc(NS(=O)(=O)c2cc(C(=O)OC(C)C(=O)NCc3ccc4c(c3)OCO4)ccc2C)c1 (stereo not given),·,·,·,·,-0.11,4.8*
Brc1cc2c(cc1COc1ccc(-c3nn[nH]n3)cc1)OCO2,0,21,-20,-31,0.1,5.0*
COc1ccc(OC)c(C2/C(=C(\O)c3c(C)nc4ccccn34)C(=O)C(=O)N2CCCN(C)C)c1 (stereo not given),·,·,·,6,·,·
O=C(CSc1nc2ccccc2[nH]1)Nc1nc(-c2ccc(Br)cc2)cs1,·,·,·,·,-1.1,0
CC(=O)N1CCN=C1SCc1ccc(Br)cc1,0,8,-8,10,0.82,9.4*
CCC(=O)Nc1ccc(C(=O)N/N=C/c2cccnc2)cc1,-38,1,-1,·,0.02,-1
O=C(Cc1c[nH]c2ccccc12)NCc1ccc2c(c1)OCO2,22,-15,15,19,1,-1
Cc1cc(C)nc(NN2C(=O)/C(=C/c3ccccc3)SC2=S)n1,-35,36,-36,·,-0.05,9.7*
CN(C)S(=O)(=O)c1ccc(Cl)c(NC(=O)COC(=O)c2cc(-c3ccccc3)nc3ccccc23)c1,·,·,·,·,-1.2,1
CCc1nnc(NC(=O)CCC(=O)N2CCN(CCOc3ccc(C)cc3)CC2)s1,-28,?,-47,8,0.27,5.6*
Brc1ccccc1-c1csnn1,·,·,·,·,1.1,2
CCc1nc2ccccc2c(=O)n1CCCCn1c(CC)nc2ccccc2c1=O,·,·,·,-24,·,·
COc1ccc(C2C(C(=O)OCC(=O)Nc3ccc(C)cc3)CCC(=O)N2c2ccc(OC)cc2)cc1 (stereo not given),11,-8,8,3,0.12,0
CC(C)c1cc(C(=O)N/N=C/c2cccnc2)n[nH]1,·,·,·,·,0.32,1
CCOC(=O)c1c(-c2ccc(F)cc2)csc1NC(=O)c1c(-c2ccccc2)noc1C,·,·,·,·,0.99,7.5*
Cc1cc(C)cc(-n2c(C)cc(/C=C3\C(=N)N4N=C(CC(C)C)SC4=NC3=O)c2C)c1,·,·,·,·,0.25,4.7*
COc1ccc(NC(=O)c2ccc(C)cc2Cl)c([N+](=O)[O-])c1,79*,-11,11,·,-0.29,-4
Cc1cc([N+](=O)[O-])c(NCCCCCCO)c([N+](=O)[O-])c1,-6,9,-9,·,·,·
COc1ccc(C2CC(c3ccc(Br)cc3)Nc3nc(N)nn32)cc1 (stereo not given),12,4,-4,12,0.46,1
Cc1ccc(C(C)C)c(OCc2nc(-c3nonc3N)no2)c1,-18,-1,1,9,-1,6.4*
COc1ccc(Oc2ccc(/C=C/C(=O)c3ccc(O)cc3)cc2[N+](=O)[O-])cc1,·,·,·,·,-1.3,-4
